Measurements: PubChem BioAssay AID1259341 (Broad Institute, 2017)
Activity calls are given as the source filed them.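 How the source made its calls: active means activity change under -35% in any replicate well, with more than 20 beads read in that well; inactive means the rest.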

Molecular target: Caspase recruitment domain-containing protein 9 (Homo sapiens) + E3 ubiquitin-protein ligase TRIM62 (Homo sapiens) (UniProt Q9H257+Q9BVG3)
Assay: disruptors of CARD9-TRIM62 binding, primary screen, cell lysate, HEK293FT lysates, Luminex bead ELISA (AID 1259341);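 further: PE anti-Flag signal of Flag-CARD9 captured by myc-TRIM62 beads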
Details: PE fluorescence, active compounds read low, concentration not given here

Caspase recruitment domain-containing protein 9 (Homo sapiens) + E3 ubiquitin-protein ligase TRIM62 (Homo sapiens), sequence (Q9BVG3 whole entry, looked up, the tested form may be a part): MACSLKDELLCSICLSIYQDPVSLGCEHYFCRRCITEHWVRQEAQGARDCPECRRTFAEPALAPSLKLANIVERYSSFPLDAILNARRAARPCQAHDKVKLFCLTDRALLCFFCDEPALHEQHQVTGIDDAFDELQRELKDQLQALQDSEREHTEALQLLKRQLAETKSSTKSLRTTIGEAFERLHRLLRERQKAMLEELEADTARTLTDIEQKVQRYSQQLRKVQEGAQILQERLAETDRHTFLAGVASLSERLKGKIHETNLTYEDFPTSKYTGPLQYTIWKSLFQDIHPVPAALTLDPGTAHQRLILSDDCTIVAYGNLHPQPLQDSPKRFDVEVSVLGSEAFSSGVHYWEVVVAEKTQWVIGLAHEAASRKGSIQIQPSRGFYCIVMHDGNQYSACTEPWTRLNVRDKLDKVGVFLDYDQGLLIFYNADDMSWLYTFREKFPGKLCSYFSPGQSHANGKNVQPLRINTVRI
Caspase recruitment domain-containing protein 9 (Homo sapiens) + E3 ubiquitin-protein ligase TRIM62 (Homo sapiens), sequence (Q9H257 whole entry, looked up, the tested form may be a part): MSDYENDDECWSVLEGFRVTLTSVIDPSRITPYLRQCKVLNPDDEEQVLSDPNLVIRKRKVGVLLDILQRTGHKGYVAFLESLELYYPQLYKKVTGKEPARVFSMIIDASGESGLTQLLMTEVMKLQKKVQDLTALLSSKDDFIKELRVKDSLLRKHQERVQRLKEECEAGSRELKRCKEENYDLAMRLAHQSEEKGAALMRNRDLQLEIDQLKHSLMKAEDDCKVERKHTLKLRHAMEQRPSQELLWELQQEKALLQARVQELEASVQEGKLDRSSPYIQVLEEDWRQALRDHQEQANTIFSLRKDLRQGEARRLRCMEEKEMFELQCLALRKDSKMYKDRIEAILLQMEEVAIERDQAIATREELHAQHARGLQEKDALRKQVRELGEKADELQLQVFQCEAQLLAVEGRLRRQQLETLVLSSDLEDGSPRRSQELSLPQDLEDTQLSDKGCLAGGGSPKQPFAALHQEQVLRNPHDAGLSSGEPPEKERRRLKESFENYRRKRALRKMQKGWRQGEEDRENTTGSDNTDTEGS

Structure (SMILES)	activity change, negative = inhibition
Cc1ccc(S(=O)(=O)Cc2ccc(C(=O)N3CCC4(CC3)OCCO4)o2)cc1	1.47% (inactive)
O=C(NC1(C(F)(F)F)Oc2ccc(Cl)cc2O1)N1CCC2(CC1)OCCO2 (configuration not stated)	-0.512% (inactive)
CCCCCn1c(NC(=O)c2ccco2)c(C(=O)OCC)c2nc3ccccc3nc21	-11.3% (inactive)
Nc1c(C(=O)NCc2ccco2)c2nc3ccccc3nc2n1CCN1CCOCC1	-14.4% (inactive)
Nc1c2c(nc3ccccc13)CCN(Cc1ccccc1)C2	-1.61% (inactive)
O=C(NCCc1ccccc1)c1cc2cccnc2n(Cc2ccccc2)c1=O	-0.118% (inactive)
O=C(Nc1ccon1)c1cc2cccnc2n(Cc2ccccc2)c1=O	4.61% (inactive)
